Bioassay records as filed in PubChem BioAssay.
Shown are actives, neighbours in structure and some others; about 12% of the full set was active somewhere.
PLK1 PBD inh: blocks phosphopeptide binding to human PLK1 polo-box domain | P53350 | Plk1 PBD binding of FITC phosphopeptide, fluorescence polarization | Potency, µM, inactives show max response, negative = inhibition, usual class: inhibitors | hit rate 2.8% among 360,000; note: series mostly up to about 57 µM; % is set by controls: 0 for no effect and ±100 for the full control effect; nearly all actives have a fitted effect of over 65% in size
HP1b binding inh: HP1-beta chromodomain-methylated histone interaction inhibition | AlphaScreen HP1-beta / biotin-H3K9me3 peptide binding | Potency, µM (doses to about 114 µM), for the others: at the highest dose activity change, negative = inhibition, usual class: inhibitors | hit rate 0.56% among 390,000; note: nearly all actives have a fitted effect of over 70% in size
Target sequence (P83916 whole entry, looked up): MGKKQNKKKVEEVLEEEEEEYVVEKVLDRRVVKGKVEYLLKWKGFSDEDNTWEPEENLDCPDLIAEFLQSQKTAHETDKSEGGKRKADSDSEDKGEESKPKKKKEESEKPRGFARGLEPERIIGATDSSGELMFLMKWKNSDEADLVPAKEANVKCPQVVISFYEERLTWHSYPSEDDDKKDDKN
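HP1-beta protein (50 nM final) preincubated 30 min at room temperature with biotinylated H3(1-18)K9me3 peptide (50 nM) in PBS pH 7.4, 0.01% Tween-20, then compound added for 30 min. AlphaScreen streptavidin donor/nickel chelate acceptor beads (10 ug/mL final), 30 min dark, luminescence read.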
G9a inh: blocks human histone lysine methyltransferase G9a | AID 504332 | hit rate 8.8% among 350,000 | G9a H3K9 monomethylation, AlphaScreen, 2 h | Potency, µM (doses to about 102 µM), inactives show at the highest dose activity, negative = inhibition, most hits filed as inhibitors | Q96KQ7; note: % is set by controls: 0 for no effect and ±100 for the full control effect; nearly all actives have a fitted effect of over 75% in size
Target sequence (Q96KQ7 913-1193 limits assumed): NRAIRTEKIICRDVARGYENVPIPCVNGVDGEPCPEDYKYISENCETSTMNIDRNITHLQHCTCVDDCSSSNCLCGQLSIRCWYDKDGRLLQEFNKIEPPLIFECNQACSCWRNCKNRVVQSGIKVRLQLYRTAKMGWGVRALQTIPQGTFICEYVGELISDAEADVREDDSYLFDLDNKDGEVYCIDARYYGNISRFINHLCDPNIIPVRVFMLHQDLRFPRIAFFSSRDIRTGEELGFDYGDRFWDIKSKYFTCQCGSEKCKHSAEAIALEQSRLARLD
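G9a (20 nM) preincubated 15 min RT with compounds, then 500 nM biotinylated H3K9 peptide and 20 uM SAM added; 2 h RT reaction. Monomethyl-H3K9 product detected by AlphaScreen with anti-H3K9me1 antibody, streptavidin donor and anti-rabbit IgG acceptor beads.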
BAZ2B block: blocks human BAZ2B; Potency, µM (highest dose often 114 µM), without a hit: at the top dose activity change, negative = inhibition, most hits filed as inhibitors; AlphaScreen BAZ2B-H3K14Ac peptide displacement; AID 504333; hit rate 4.4% among 360,000; Q9UIF8; note: % is set by controls: 0 for no effect and ±100 for the full control effect; nearly all actives have a fitted effect of over 60% in size
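BAZ2B 50 nM plus b-H3(5-23)K14Ac 50 nM, PBS pH 7.4/0.01% Tween-20, 30 min RT; compound added (max 110 uM), 30 min RT; streptavidin donor/Ni-chelate acceptor beads 10 ug/mL final, 20 min dark; AlphaScreen read.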
Sfp PPTase inh: inhibitors of Bacillus subtilis Sfp phosphopantetheinyl transferase; AID 1490; hit rate 3.5% among 310,000; Biochemical Sfp PPTase activity, qHTS; Potency, µM, for inactives: largest response in the series, negative = inhibition, actives largely listed as inhibitors;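 note: the enzyme is Sfp with the accession as filed and its product quenches rhodamine fluorescence; 0% = enzyme reaction without inhibitor and -100% = no enzyme wells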
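Buffer: 50 mM Hepes-Na pH 7.6, 10 mM MgCl2, 0.01% Nonidet P-40, 0.01% BSA. Enzyme 15 nM, pre-exposed to compound 15 min; substrates then added and fluorescence change tracked over 30 min.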
JMJD2A Tudor inh: JMJD2A Tudor domain (human) inhibition. hit rate 4.4% among 390,000. AlphaScreen JMJD2A-Tudor / H3K4me3 peptide binding. O75164. AID 504339. Potency, µM (highest dose often 114 µM), for the others: at the top dose activity change, negative = inhibition, most hits filed as inhibitors; note: % is set by controls: 0 for no effect and ±100 for the full control effect; nearly all actives have a fitted effect of over 50% in size
Starred values were filed as active, the others as inactive; ? = inconclusive; / = not tested or not shown; [ ] = another dose, or the depositor's remark. Calls come from the whole dose curve; as a rule, active = well fitted curve in the direction sought with a large enough effect; inconclusive = small, poorly fitted or top-dose-only effect, or another doubt; inactive = no such curve, though single readings can be large; an effect the other way counts as inactive or inconclusive. Potency is the fitted concentration of half-maximal effect.

SMILES	PLK1 PBD inh	HP1b binding inh	G9a inh	BAZ2B block	Sfp PPTase inh	JMJD2A Tudor inh
Cn1cccc1CC(=O)N/N=C/c1ccc(Cl)c([N+](=O)[O-])c1	2.6%	5.1%	50.1µM*	39.8µM*	-15.6%	-28.5%
O=C(Nc1c(C(=O)N2CCOCC2)oc2ccccc12)c1ccccc1Cl	-6.8%	62.0%	/	-19.1%	11.3%	-6.9%
COc1ccc(C(=O)Oc2ccc(C(=S)N3CCOCC3)cc2)cc1	10.6µM*	?	/	-35.4%	22.4µM*	?
O=C(c1cccc([N+](=O)[O-])c1)n1nc(-c2ccccc2)nc1NCc1ccccc1	-1.0%	-11.7%	44.7µM*	-6.9%	3.3%	?
O=S(=O)(Oc1ccc(Cl)cc1)c1ccccc1	/	/	/	/	2.7%	/
Cc1ccccc1-n1c(=O)cc(N2CCN(Cc3ccccc3)CC2)[nH]c1=O	-6.9%	8.1%	56.2µM*	13.6%	?	-13.5%
O=C(Nc1cccc([N+](=O)[O-])c1)c1ccc(-c2ccccc2)cc1	-22.7%	4.5%	11.5%[59 µM]	0.0%	28.1%	-16.1%
Cc1c(CCOC(=O)c2cccc([N+](=O)[O-])c2)sc[n+]1CC(=O)c1ccccc1	1.2%	28.2%	/	-18.9%	18.1%	-11.0%
O=[N+]([O-])c1cc(C(F)(F)F)cc([N+](=O)[O-])c1NCCCN1CCOCC1	-12.8%	-5.8%	-45.7%	-35.7%	14.8%	-31.3%
COc1cc(-c2ccc3ncnc(NCc4nc(C)cs4)c3c2)cc(OC)c1OC	/	/	/	/	/	-32.6%
CCCC(=O)c1ccc(N2CCC(C)CC2)c(F)c1	23.8µM*	61.7%	84.3%	76.1%	?	82.1%
CC1CN(C(=S)NC(=O)c2ccc([N+](=O)[O-])cc2)CC(C)O1 (stereo unspecified)	-1.6%	24.0%	39.8µM*	-33.7%[57.1 µM]	3.6%	-34.6%
Cc1c(N=Nc2c(-c3ccc([N+](=O)[O-])cc3)[nH]n(C(N)=S)c2=O)cccc1[N+](=O)[O-]	?	?	50.1µM*	?	-5.6%	?
Cc1ccc(-c2nn(-c3ccccc3)cc2/C=C2\SC(=S)N(CC(=O)O)C2=O)cc1	29.9µM*	-24.4%[57 µM]	35.5µM*	22.4µM*	50.1µM*	39.8µM*
COc1ccc(-c2csc3ncnc(N4CCN(c5ccccc5[N+](=O)[O-])CC4)c23)cc1	-19.8%	?	14.1µM*	?	6.0%	?
O=C(COC(=O)/C=C/c1ccco1)Nc1ccccc1	-2.2%	-1.7%	56.2µM*	?	-9.3%	-22.8%
Cc1ccc(N=Nc2c(C)[nH]n(C(N)=S)c2=O)cc1C	-16.9%	2.4%	2.1%[59 µM]	7.3%	-20.5%	-8.9%
Cn1c(=O)[nH]c2nnc(-c3ccc(Cl)c(Cl)c3)nc2c1=O	-12.8%	3.4%	?	89.1µM*	?	?
CCCCN(C)CCn1c(=S)[nH]c2ccc(N3CCOCC3)cc2c1=O	2.3%	17.8%	?	3.0%	-15.1%	28.2µM*
COc1ccc(/C=C/C(=O)c2cc3c(cc2N)OCO3)cc1	3.3%	39.8µM*	17.8µM*	22.4µM*	?	28.2µM*
Cc1cscc1-c1ccc(C(=O)Nc2c(C)cccc2C)o1	-26.8%	/	/	/	/	/
CC1=CS(=O)(=O)CC1Sc1ncn[nH]1 (stereo unspecified)	-6.5%	11.5%	?	-9.6%	13.6%	?
O=C(CCc1ccccc1)Nc1ccc(N2CCCCC2)cc1	-4.0%	30.0%	8.91µM*	-22.1%	13.1%	-14.9%[57.1 µM]
Cc1ccc(C(=O)NCCc2c[nH]c3ccccc23)c(C)c1	-8.4%	-8.2%	-44.4%	50.1µM*	0.7%	-26.2%
CC(C)(C)C1CCc2c(sc(NC(=O)C3CCCO3)c2C(N)=O)C1 (stereo unspecified)	-11.2%	-17.3%	22.0%[0.501 µM]	?	-13.5%	?
